Experimental findings from paper PMC7862700, “An all-to-all approach to the identification of sequence-specific readers for epigenetic DNA modifications on cytosine” are described below.

Holding throughout (test): DAPPL (digital affinity profiling via proximity ligation, sequencing); 10 mM Tris-HCl pH 7.5, 50 mM NaCl, 1 mM DTT, 4% glycerol, room temperature, 30 min; GST-TFs on glutathione beads, 16-mer random dsDNA library, 0.1% formaldehyde crosslink after washing; high values mean tight binding
The target of one test is T1, FEV (Homo sapiens, UniProt Q99581 1-238).
T1 sequence: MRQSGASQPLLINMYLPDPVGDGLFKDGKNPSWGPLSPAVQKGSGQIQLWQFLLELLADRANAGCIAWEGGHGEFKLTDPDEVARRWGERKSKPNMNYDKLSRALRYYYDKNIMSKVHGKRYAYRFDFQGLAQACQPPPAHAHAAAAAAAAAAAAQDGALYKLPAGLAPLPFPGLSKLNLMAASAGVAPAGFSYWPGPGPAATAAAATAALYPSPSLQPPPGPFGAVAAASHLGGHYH
Particulars: protein: recombinant; tags: N-terminal GST; dsDNA, one strand shown. An outline of the steps: (§1)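 Human transcription factors were made in yeast as GST fusions, captured on glutathione beads and barcoded with DNA. With a tag-only sample included, the pool was incubated with 200 nmole of a random double-stranded 16-mer DNA library in Tris/NaCl/DTT/glycerol buffer at room temperature for 30 min, then crosslinked with 0.1% formaldehyde after washing, ligated by proximity, amplified and sequenced. For binding signal, each hexamer's read frequency for a factor is divided by its frequency for the tag-only sample.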

The target in another test is ETV5 (Homo sapiens, UniProt P41161 1-510). As to conditions: protein: recombinant; tags: N-terminal GST; dsDNA, one strand shown. The procedure, abridged:
as §1

For the next test, the target named is HSF1 (Homo sapiens, UniProt Q00613 1-529). Particulars: protein: recombinant; tags: N-terminal GST; chain copies: 3; dsDNA, one strand shown. An outline of the steps: as §1
Sequence of HSF1 (Q00613 whole entry): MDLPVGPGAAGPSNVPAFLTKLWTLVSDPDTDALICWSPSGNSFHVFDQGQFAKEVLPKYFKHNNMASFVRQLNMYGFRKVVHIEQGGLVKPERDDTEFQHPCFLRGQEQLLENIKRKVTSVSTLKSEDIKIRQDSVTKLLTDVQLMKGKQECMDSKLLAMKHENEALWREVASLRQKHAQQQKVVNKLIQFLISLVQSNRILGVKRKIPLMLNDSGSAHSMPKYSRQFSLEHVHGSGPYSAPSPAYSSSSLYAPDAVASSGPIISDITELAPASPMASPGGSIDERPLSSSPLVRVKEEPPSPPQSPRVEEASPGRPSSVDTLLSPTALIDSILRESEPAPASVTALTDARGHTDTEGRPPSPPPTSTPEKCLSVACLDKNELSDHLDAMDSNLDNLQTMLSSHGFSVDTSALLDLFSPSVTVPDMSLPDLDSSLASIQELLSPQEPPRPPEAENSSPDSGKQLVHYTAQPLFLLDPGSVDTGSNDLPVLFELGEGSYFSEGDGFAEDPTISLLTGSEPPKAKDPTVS
A further test deals with T2, SPIC (Homo sapiens, UniProt Q8N5J4 1-248).
T2 sequence: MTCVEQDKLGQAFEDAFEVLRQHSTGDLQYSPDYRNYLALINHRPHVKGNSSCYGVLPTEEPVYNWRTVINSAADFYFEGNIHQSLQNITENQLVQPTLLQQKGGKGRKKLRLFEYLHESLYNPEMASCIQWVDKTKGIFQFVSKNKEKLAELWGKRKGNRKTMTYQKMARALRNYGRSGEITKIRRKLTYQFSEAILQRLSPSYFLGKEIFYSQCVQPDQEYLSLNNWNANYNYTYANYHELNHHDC
Particulars: protein: recombinant; tags: N-terminal GST; dsDNA, one strand shown. An outline of the steps:
as §1

In the next test the target is ELF4 (Homo sapiens, UniProt Q99607 1-663). Particulars: protein: recombinant; tags: N-terminal GST; dsDNA, one strand shown. The procedure, abridged:
as §1

A further test concerns the target T3, ELK4 (Homo sapiens, UniProt P28324-2 1-405).
T3 sequence: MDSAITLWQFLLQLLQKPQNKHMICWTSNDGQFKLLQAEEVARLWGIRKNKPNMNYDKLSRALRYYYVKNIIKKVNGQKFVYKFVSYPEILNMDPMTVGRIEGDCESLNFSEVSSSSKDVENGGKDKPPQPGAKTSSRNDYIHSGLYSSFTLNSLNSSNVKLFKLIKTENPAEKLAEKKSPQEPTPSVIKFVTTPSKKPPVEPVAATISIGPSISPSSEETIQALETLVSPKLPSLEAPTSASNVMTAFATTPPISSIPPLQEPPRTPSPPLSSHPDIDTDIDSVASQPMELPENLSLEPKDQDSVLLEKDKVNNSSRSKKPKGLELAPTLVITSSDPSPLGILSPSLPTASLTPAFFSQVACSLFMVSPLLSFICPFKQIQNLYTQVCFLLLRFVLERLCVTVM
Particulars: protein: recombinant; tags: N-terminal GST; dsDNA, one strand shown. An outline of the steps: as §1

The next test deals with T4, ETV2 (Homo sapiens, UniProt O00321 1-342).
T4 sequence: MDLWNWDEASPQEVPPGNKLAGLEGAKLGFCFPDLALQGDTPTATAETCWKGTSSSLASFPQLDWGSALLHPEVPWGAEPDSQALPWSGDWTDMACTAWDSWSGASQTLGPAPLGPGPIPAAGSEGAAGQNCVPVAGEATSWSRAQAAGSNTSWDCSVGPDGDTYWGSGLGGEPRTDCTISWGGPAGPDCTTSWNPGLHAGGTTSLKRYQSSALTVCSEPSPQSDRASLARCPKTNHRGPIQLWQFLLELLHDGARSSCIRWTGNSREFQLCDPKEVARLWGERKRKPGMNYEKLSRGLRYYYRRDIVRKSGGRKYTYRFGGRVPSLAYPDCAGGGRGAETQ
As to conditions: protein: recombinant; tags: N-terminal GST; dsDNA, one strand shown. The procedure, abridged: as §1

In the next test the target is T5, ELF3 (Homo sapiens, UniProt P78545 1-371).
T5 sequence: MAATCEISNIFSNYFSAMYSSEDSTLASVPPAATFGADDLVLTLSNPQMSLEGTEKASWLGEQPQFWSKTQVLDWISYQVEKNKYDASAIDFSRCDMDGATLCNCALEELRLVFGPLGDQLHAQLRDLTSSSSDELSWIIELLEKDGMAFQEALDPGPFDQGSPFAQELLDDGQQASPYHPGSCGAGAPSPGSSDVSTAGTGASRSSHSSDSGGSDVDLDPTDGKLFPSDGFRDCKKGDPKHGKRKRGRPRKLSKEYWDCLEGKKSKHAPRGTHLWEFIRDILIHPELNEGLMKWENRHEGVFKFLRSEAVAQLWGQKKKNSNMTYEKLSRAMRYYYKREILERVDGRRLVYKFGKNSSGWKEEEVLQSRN
As to conditions: protein: recombinant; tags: N-terminal GST; dsDNA, one strand shown. An outline of the steps: as §1

The target in a further test is CRX (Homo sapiens, UniProt O43186 1-299). Particulars: protein: recombinant; tags: N-terminal GST; dsDNA, one strand shown. An outline of the steps:
as §1

A further test addresses ETV1 (Homo sapiens, UniProt P50549 1-477). Particulars: protein: recombinant; tags: N-terminal GST; dsDNA, one strand shown. The procedure, abridged:
as §1

Another test has as its target T6, ERF (Homo sapiens, UniProt P50548 1-548).
T6 sequence: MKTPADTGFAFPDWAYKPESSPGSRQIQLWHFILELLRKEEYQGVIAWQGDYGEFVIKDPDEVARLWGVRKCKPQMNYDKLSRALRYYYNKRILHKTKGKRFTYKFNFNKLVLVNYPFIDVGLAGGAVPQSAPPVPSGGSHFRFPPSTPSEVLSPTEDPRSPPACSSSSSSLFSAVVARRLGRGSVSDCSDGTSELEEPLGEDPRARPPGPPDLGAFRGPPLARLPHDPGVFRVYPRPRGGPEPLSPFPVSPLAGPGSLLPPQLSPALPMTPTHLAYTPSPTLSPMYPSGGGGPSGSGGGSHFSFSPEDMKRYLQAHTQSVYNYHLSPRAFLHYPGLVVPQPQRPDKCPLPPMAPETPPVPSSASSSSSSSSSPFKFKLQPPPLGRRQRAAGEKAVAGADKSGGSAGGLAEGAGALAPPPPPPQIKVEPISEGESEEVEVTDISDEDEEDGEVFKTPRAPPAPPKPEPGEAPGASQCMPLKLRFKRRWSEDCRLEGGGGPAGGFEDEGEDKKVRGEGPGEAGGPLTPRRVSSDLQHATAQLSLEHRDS
Particulars: protein: recombinant; tags: N-terminal GST; dsDNA, one strand shown. The procedure, abridged:
as §1

A further test has as its target T7, ETV3L (Homo sapiens, UniProt Q6ZN32 1-361).
T7 sequence: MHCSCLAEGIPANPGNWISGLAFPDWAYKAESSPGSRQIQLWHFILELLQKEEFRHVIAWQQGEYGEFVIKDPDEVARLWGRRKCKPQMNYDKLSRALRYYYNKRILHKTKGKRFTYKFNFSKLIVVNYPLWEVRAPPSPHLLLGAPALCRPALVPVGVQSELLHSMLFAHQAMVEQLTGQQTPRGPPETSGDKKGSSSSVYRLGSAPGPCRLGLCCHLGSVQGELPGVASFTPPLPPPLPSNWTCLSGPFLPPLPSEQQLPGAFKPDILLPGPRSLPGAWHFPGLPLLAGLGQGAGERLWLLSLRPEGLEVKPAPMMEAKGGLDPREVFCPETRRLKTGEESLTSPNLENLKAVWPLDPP
As to conditions: protein: recombinant; tags: N-terminal GST; dsDNA, one strand shown. An outline of the steps: as §1

For a further test, the target named is T8, ETS2 (Homo sapiens, UniProt P15036 1-469).
T8 sequence: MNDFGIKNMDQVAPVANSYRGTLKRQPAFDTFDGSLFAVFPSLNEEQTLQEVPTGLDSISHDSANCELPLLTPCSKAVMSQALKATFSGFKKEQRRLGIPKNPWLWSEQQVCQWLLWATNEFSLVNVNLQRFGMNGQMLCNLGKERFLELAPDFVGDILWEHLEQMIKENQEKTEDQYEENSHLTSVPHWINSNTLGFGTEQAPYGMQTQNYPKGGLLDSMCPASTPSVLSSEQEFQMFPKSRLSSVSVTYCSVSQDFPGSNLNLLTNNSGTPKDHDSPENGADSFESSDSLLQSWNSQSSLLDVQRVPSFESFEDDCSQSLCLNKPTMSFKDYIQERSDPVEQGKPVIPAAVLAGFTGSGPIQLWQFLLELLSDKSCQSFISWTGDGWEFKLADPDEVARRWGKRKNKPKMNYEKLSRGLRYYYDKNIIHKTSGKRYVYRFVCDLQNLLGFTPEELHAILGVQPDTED
As to conditions: protein: recombinant; tags: N-terminal GST; dsDNA, one strand shown. The procedure, abridged:
as §1

For another test, the target named is T9, SPDEF (Homo sapiens, UniProt O95238 1-335).
T9 sequence: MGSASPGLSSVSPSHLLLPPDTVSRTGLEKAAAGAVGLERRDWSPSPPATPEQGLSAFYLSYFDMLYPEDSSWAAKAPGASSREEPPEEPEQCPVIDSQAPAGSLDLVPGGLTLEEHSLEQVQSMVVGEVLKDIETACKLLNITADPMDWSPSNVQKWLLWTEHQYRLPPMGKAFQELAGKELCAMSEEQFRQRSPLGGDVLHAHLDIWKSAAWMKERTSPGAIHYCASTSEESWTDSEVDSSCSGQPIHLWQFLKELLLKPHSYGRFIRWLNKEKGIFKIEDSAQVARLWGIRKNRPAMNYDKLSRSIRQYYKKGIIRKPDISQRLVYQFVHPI
Particulars: protein: recombinant; tags: N-terminal GST; dsDNA, one strand shown. The procedure, abridged: as §1

The target of another test is T10, ETV7 (Homo sapiens, UniProt Q9Y603 1-341).
T10 sequence: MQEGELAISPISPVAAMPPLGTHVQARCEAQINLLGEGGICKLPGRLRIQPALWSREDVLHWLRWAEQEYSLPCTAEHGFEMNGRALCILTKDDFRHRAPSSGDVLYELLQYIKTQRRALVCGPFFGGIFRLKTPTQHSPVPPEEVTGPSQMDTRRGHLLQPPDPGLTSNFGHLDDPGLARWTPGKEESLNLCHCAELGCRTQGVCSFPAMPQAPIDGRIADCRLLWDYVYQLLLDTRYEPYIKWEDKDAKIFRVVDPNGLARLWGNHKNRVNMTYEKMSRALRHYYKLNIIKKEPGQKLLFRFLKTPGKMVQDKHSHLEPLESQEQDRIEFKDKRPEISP
Particulars: protein: recombinant; tags: N-terminal GST; dsDNA, one strand shown. An outline of the steps:
as §1

Another test addresses T11, ELF5 (Homo sapiens, UniProt Q9UKW6-2 1-255).
T11 sequence: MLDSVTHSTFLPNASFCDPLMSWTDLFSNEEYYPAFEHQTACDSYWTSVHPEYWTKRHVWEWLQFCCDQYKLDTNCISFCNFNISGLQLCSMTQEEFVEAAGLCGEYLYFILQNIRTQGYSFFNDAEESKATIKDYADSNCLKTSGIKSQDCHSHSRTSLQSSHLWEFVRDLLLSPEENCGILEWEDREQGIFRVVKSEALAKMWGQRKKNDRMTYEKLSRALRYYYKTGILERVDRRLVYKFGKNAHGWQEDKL
As to conditions: protein: recombinant; tags: N-terminal GST; dsDNA, one strand shown. The procedure, abridged:
as §1

In a further test the target is T12, ETV3 (Homo sapiens, UniProt P41162-2 1-143).
T12 sequence: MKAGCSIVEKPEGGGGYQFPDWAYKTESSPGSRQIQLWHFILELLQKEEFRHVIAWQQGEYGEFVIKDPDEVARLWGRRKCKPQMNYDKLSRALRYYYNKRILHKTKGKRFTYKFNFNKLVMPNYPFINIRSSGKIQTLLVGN
As to conditions: protein: recombinant; tags: N-terminal GST; dsDNA, one strand shown. The procedure, abridged: as §1

A further test addresses ETV6 (Homo sapiens, UniProt P41212 1-452). Particulars: protein: recombinant; tags: N-terminal GST; dsDNA, one strand shown. An outline of the steps: as §1

Sequence of CRX (O43186 whole entry): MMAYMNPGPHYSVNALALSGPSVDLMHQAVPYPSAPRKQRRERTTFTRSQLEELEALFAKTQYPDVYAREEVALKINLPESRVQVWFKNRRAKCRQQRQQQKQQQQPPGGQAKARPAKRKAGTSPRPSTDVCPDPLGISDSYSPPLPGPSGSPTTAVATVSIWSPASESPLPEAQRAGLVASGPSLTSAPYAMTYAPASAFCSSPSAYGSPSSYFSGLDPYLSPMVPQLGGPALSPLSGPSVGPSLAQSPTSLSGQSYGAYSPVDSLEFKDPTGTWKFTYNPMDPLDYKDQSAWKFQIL
Sequence of ELF4 (Q99607 whole entry): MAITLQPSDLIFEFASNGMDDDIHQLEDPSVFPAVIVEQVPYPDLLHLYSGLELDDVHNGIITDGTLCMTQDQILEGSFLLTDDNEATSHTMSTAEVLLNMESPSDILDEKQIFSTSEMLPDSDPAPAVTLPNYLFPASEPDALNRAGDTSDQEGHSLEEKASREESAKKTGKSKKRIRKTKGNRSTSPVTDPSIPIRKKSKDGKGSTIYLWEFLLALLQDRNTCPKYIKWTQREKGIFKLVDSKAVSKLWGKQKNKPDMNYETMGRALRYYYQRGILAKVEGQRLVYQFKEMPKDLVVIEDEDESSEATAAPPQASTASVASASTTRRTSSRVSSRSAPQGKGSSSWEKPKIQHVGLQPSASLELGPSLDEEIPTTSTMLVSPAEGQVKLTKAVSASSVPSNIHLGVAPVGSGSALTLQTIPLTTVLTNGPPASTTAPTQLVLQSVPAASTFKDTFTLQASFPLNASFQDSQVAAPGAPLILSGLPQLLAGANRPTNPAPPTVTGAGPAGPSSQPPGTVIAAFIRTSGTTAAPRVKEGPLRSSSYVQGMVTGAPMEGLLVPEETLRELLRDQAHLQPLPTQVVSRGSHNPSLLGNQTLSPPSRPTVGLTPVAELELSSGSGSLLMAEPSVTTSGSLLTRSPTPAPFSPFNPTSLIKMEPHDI
Sequence of ETV1 (P50549 whole entry): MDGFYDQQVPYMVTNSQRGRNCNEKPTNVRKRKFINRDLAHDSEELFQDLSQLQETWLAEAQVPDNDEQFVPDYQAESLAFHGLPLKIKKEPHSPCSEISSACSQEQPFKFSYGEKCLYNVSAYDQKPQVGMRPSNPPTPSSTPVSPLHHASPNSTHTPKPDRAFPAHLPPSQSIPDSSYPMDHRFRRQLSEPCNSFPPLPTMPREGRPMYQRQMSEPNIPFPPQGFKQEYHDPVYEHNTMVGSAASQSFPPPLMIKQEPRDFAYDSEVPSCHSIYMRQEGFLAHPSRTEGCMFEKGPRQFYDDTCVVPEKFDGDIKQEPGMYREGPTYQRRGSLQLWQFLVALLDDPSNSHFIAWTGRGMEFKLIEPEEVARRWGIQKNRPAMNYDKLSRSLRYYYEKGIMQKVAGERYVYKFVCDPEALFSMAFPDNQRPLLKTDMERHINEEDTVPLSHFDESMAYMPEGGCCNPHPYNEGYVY
Sequence of ETV5 (P41161 whole entry): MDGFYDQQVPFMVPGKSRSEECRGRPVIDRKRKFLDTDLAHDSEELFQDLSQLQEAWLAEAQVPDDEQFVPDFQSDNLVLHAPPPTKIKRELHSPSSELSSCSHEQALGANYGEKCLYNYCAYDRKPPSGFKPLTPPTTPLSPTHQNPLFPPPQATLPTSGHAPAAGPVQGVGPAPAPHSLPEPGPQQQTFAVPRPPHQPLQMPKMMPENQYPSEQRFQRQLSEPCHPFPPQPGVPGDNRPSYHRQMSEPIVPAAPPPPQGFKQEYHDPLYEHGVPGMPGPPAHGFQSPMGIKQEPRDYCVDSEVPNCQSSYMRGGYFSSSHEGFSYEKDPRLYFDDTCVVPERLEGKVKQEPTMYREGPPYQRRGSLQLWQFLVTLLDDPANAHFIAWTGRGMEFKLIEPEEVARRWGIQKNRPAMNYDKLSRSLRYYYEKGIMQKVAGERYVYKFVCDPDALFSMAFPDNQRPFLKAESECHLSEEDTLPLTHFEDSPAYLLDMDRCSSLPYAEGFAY
Sequence of ETV6 (P41212 whole entry): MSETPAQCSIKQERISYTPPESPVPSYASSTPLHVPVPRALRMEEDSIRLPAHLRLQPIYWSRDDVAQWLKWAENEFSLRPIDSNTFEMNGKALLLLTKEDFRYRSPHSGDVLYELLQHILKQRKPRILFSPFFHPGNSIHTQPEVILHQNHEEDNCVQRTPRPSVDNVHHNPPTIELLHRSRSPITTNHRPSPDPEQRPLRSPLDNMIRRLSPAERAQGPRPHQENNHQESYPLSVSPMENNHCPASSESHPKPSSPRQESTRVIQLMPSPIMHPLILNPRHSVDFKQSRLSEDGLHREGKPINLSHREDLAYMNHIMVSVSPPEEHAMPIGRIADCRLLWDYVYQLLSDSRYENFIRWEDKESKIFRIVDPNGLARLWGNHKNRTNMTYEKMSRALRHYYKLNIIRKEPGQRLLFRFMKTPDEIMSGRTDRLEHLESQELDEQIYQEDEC

In the case of ATTCAT, the binding signal with FEV is 1.11 fold enrichment (6-mer frequency, TF over GST control); in the test with ETV5, 1.21 fold enrichment (6-mer frequency, TF over GST control); with HSF1, 1.12 fold enrichment (6-mer frequency, TF over GST control); with SPIC, 1.24 fold enrichment (6-mer frequency, TF over GST control); in the test with ELF4, 1.17 fold enrichment (6-mer frequency, TF over GST control); with ELK4, 1.18 fold enrichment (6-mer frequency, TF over GST control). In addition, the binding signal with ETV2 was 1.15 fold enrichment (6-mer frequency, TF over GST control); with ELF3, 1.22 fold enrichment (6-mer frequency, TF over GST control); with CRX, 1.16 fold enrichment (6-mer frequency, TF over GST control); in the test with ETV1 it was 1.18 fold enrichment (6-mer frequency, TF over GST control); with ERF, 1.14 fold enrichment (6-mer frequency, TF over GST control); with ETV3L, 1.27 fold enrichment (6-mer frequency, TF over GST control). For the same sequence, the binding signal with ETS2 was 1.13 fold enrichment (6-mer frequency, TF over GST control); with SPDEF, 1.07 fold enrichment (6-mer frequency, TF over GST control); with ETV7 it was 1.18 fold enrichment (6-mer frequency, TF over GST control); with ELF5, 1.1 fold enrichment (6-mer frequency, TF over GST control); with ETV3, 1.19 fold enrichment (6-mer frequency, TF over GST control); in the test with ETV6 it was 1.11 fold enrichment (6-mer frequency, TF over GST control).
